Screens deposited in PubChem by several laboratories.
In the library only some 4.2% were active in any assay of this set; here they are far more common.
NALP1 inh – inhibitors of NALP1 inflammasome in yeast. S. cerevisiae NALP1/ASC/caspase-1 growth, X-gal OD620, 72 h. inhibition, % at 10 µM. hit rate 0.61% among 280,000. AID 2071; in the data active = inhibition mostly above about 24%, no sharp cut-off; inactive = mostly below about 32%
tim23-1 inh – growth inhibitors of tim23-1 mutant yeast. AID 463212. S. cerevisiae tim23-1 growth, BacTiter-Glo luminescence, 24 h. hit rate 1.3% among 330,000. inhibition, % at 20 µM;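 active = growth inhibition of the mutant yeast at or above 50%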;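 also: temperature-sensitive mutant grown at 25 °C; plate controls were DMSO-treated mutant yeast for no effect and medium wells lacking yeast for full effect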
tim10-1 inh – inhibits growth of tim10-1 mutant yeast; S. cerevisiae tim10-1 ts strain growth, BacTiter-Glo, 24 h; inhibition, % at 20 µM; hit rate 2.2% among 330,000;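 active = inhibition of at least 40%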;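 also: mutant grown at 25 °C; 0% = DMSO wells with yeast and 100% = wells holding no yeast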
V-ATPase pHluor – yeast V-ATPase proton transport regulation by pHLuorin; S. cerevisiae, pHLuorin cytosolic pH fluorescence; response, % at 10 µM; hit rate 0.37% among 350,000; AID 504577; in the data active = response mostly above about 7.3%, no sharp cut-off; inactive = mostly below about 5.4%; also: actives read high
NALP3 yeast inh – blocks the NALP3 inflammasome reconstituted in yeast | Yeast reconstituted NLRP3/ASC/caspase-1, beta-gal luminescence, 24 h | inhibition, % at 10 µM | hit rate 0.39% among 330,000;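 active = inhibition of 50% or more; inactive = inhibition below 50%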;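 also: plate controls were induced DMSO wells for no effect and uninduced yeast grown without galactose for full effect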
TIM10 inh – inhibits growth of TIM10 yeast strain. S. cerevisiae TIM10 strain growth, BacTiter-Glo luminescence, 24 h. inhibition, % at 10 µM. hit rate 1.4% among 330,000;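 active = inhibition of 40% or more at the single tested concentration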;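 also: wild-type TIM10 isogenic control strain grown at permissive 25 °C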
tim10 confirm – TIM10 yeast growth inhibition, confirmed; S. cerevisiae tim10 strain growth, BacTiter-Glo luminescence, 24 h; shares compounds with TIM10 inh; inhibition, % at 10 µM; hit rate 63% among 4,600;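 active = inhibition of yeast growth at or above a set limit in either of two replicates at 10 µM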;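 also: this counterscreen used the strain with wild-type TIM10; 0% = yeast with DMSO and 100% = medium wells lacking yeast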
tim23-1 confirm – confirmation of tim23-1 mutant yeast growth inhibitors; hit rate 83% among 4,400; S. cerevisiae tim23-1 growth, BacTiter-Glo luminescence, 24 h; inhibition, % at 20 µM; shares compounds with tim23-1 inh;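 active = inhibition above about 39% in either of two replicate wells at 20 µM, limit read from the data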;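 also: temperature-sensitive tim23-1 mutant grown at 25 °C; 0% = DMSO wells with yeast and 100% = medium wells without yeast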
The depositor's hits bear a star.

Results for COc1ccc(NC(=O)CN(C)S(=O)(=O)c2ccc(Br)s2)cc1OC ?
NALP1 inh: 10.8; tim23-1 inh: -21.8; tim10-1 inh: -34.7; V-ATPase pHluor: -2.2; NALP3 yeast inh: 0.7; TIM10 inh: -15.1

How did Cc1ccc2c(c1)C(c1ccccc1)N(C(=O)c1ccccc1[N+](=O)[O-])CC(=O)N2 (configuration not stated) do in these assays?
NALP1 inh: 13.9; V-ATPase pHluor: 0.0

How did O=C(COC(=O)c1cccs1)Nc1cccc(Cl)c1 do in these assays?
tim23-1 inh: 12.6; tim10-1 inh: -14.4; V-ATPase pHluor: 1.3; NALP3 yeast inh: 6.8; TIM10 inh: -31.2

Results for Nc1nnc(SCC(=O)Nc2ccc3c(c2)OCCO3)s1 ?
NALP1 inh: 4.6; tim23-1 inh: -0.9; tim10-1 inh: 2.0; V-ATPase pHluor: -6.7; NALP3 yeast inh: 6.5; TIM10 inh: 0.1

Results for O=C(CCl)Nc1cccc(-c2cnc3ccccc3n2)c1 ?
NALP1 inh: 22.1; tim23-1 inh: 63.3*; tim10-1 inh: 34.2; V-ATPase pHluor: -1.3; NALP3 yeast inh: -3.6; TIM10 inh: 40.4*; tim10 confirm: 0.5; tim23-1 confirm: 40.4*

How did c1cc2c(cc1Cn1cnnn1)OCO2 do in these assays?
NALP1 inh: 15.6; tim23-1 inh: 10.2; tim10-1 inh: 9.5; V-ATPase pHluor: -0.4; NALP3 yeast inh: -7.9; TIM10 inh: 11.0

Results for CC(=O)n1cc(C(C[N+](=O)[O-])SCCN)c2ccccc21 (configuration not stated) ?
NALP1 inh: 6.6; tim23-1 inh: 89.2*; tim10-1 inh: 22.9; V-ATPase pHluor: 6.6; NALP3 yeast inh: 42.6; TIM10 inh: 91.3*; tim10 confirm: 91.6*; tim23-1 confirm: -30.7

What do the screens show for `CCOc1ccc(NS(=O)(=O)c2ccc(C(=O)N3CCCC3)cc2)cc1`?
tim23-1 inh: -10.5; tim10-1 inh: 4.1; V-ATPase pHluor: 4.7; NALP3 yeast inh: -6.5; TIM10 inh: 0.1

How did O/C(=C\c1nc2ccccc2nc1/C=C(\O)c1ccccc1)c1ccccc1 do in these assays?
NALP1 inh: -1.9; tim23-1 inh: 63.5*; tim10-1 inh: 37.3; V-ATPase pHluor: 4.7; NALP3 yeast inh: 16.0; TIM10 inh: 44.6*; tim10 confirm: 53.5*; tim23-1 confirm: 67.5*

Results for CCS(=O)(=O)N1Cc2ccccc2CC1C(=O)Nc1nnc(C2CC2)s1 (configuration not stated) ?
NALP1 inh: -2.5; tim23-1 inh: 8.3; tim10-1 inh: 5.0; V-ATPase pHluor: 0.3; NALP3 yeast inh: -10.6; TIM10 inh: -3.2

Results for Cn1c(=O)c2cc(S(=O)(=O)NC(Cc3ccccc3)C(=O)NCc3ccco3)ccc2n(C)c1=O (configuration not stated) ?
NALP1 inh: -9.7; tim23-1 inh: 20.4; tim10-1 inh: 2.1; V-ATPase pHluor: 6.0; NALP3 yeast inh: 9.5; TIM10 inh: -4.5

Results for Cc1[nH]c2ccccc2c1N=Nc1ccccc1F ?
NALP1 inh: -11.3; tim23-1 inh: 71.8*; tim10-1 inh: -18.0; V-ATPase pHluor: 1.8; NALP3 yeast inh: 22.2; TIM10 inh: 50.5*; tim10 confirm: 55.3*; tim23-1 confirm: -51.0

Results for O=C(Nc1ccc2oc(-c3ccccc3)nc2c1)c1cccs1 ?
NALP1 inh: -58.5; tim23-1 inh: 53.3*; tim10-1 inh: 23.1; V-ATPase pHluor: -6.3; NALP3 yeast inh: 49.2; TIM10 inh: 72.8*; tim10 confirm: -1.1; tim23-1 confirm: 75.7*

Results for O=C(Nc1ccc(N2CCOCC2)nc1)c1cccs1 ?
NALP1 inh: 2.0; tim23-1 inh: 50.4*; tim10-1 inh: 25.8; V-ATPase pHluor: -5.6; NALP3 yeast inh: 18.4; TIM10 inh: 55.0*; tim10 confirm: 43.3*; tim23-1 confirm: 68.0*

Results for NC(=O)c1cc(Br)cc(C2CCCCC2)c1O ?
NALP1 inh: 10.1; tim23-1 inh: 65.4*; tim10-1 inh: 33.4; V-ATPase pHluor: 2.4; NALP3 yeast inh: 32.3; TIM10 inh: 52.6*; tim10 confirm: 76.0*; tim23-1 confirm: 14.9

What do the screens show for `O=C(Nc1ccc(Cc2ccncc2)cc1)c1cccc([N+](=O)[O-])c1`?
NALP1 inh: 19.3; tim23-1 inh: -22.1; tim10-1 inh: 9.9; V-ATPase pHluor: -1.4; NALP3 yeast inh: -5.1; TIM10 inh: 19.6

How did COc1ccc(Cc2noc(CN3CCNC(=O)CC3)n2)cc1OC do in these assays?
NALP1 inh: 16.2; tim23-1 inh: -7.9; tim10-1 inh: -9.7; V-ATPase pHluor: 3.2; NALP3 yeast inh: 10.3; TIM10 inh: 6.4

What do the screens show for `N/C(Cc1ccc(Cl)cc1Cl)=N\OC(=O)c1ccc(Br)o1`?
tim23-1 inh: 80.3*; tim10-1 inh: 6.7; V-ATPase pHluor: 2.8; NALP3 yeast inh: -0.8; TIM10 inh: 86.3*; tim10 confirm: 86.5*; tim23-1 confirm: 48.4*

What do the screens show for `O=C(CNc1n[nH]c(=O)[nH]c1=O)N/N=C/c1ccccc1`?
NALP1 inh: 7.4; tim23-1 inh: 11.0; tim10-1 inh: -8.6; NALP3 yeast inh: 6.7; TIM10 inh: -7.4

What do the screens show for `CC(C)(C)c1cc(C(=O)N/N=C/c2ccccc2O)n(-c2ccccc2)n1`?
NALP1 inh: 21.7; tim23-1 inh: 59.0*; tim10-1 inh: 38.3; V-ATPase pHluor: -2.9; NALP3 yeast inh: 22.5; TIM10 inh: 58.6*; tim10 confirm: -18.0; tim23-1 confirm: 56.1*

Results for Cc1c(C2(O)CCCCC2)[nH]c2cnccc12 ?
tim23-1 inh: 10.9; tim10-1 inh: -2.8; V-ATPase pHluor: 9.9; NALP3 yeast inh: 20.9; TIM10 inh: 1.1

Results for O=C(Nc1ccc2c(c1)nc1n2CCN(Cc2ccccc2)C1)c1cccs1 ?
NALP1 inh: 37.6; tim23-1 inh: 53.2*; tim10-1 inh: 28.1; V-ATPase pHluor: -3.1; NALP3 yeast inh: 34.7; TIM10 inh: 66.7*; tim10 confirm: 57.4*; tim23-1 confirm: 73.3*

What do the screens show for `CC1CCc2cc(F)cc3c(O)c(C(=O)NCc4ccco4)c(=O)n1c23` (configuration not stated)?
NALP1 inh: 3.3; tim23-1 inh: 54.9*; tim10-1 inh: 29.8; V-ATPase pHluor: -1.2; NALP3 yeast inh: 30.5; TIM10 inh: 49.2*; tim10 confirm: -3.6; tim23-1 confirm: 51.5*

How did NC(=O)c1ccc(-n2nnnc2SCc2ccc(F)cc2)cc1 do in these assays?
NALP1 inh: 16.8; tim23-1 inh: -5.1; tim10-1 inh: 11.1; V-ATPase pHluor: 4.0; NALP3 yeast inh: 7.0; TIM10 inh: -1.8

What do the screens show for `CC1CCC2(CC1)NC(=O)N(CC(=O)NCCc1ccccc1)C2=O` (configuration not stated)?
tim23-1 inh: 14.4; tim10-1 inh: 0.0; V-ATPase pHluor: 0.9; NALP3 yeast inh: 5.0; TIM10 inh: 1.1
